Results filed as inconclusive are left out. Activity calls are given as the source filed them. Unless noted, calls come from the whole dose curve; as a rule, active = well fitted curve in the direction sought with a large enough effect in the repeat runs; inconclusive = weak or mixed curves; inactive = no such curve, though single readings can be large; an effect the other way counts as inactive or inconclusive.
Experiments:
[1] = qHTS assay for small molecules that induce genotoxicity in human embryonic kidney cells expressing luciferase-tagged ATAD5 (AID 651632); note: nearly all actives have a fitted effect of over 15% in size
Summary of the method: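 Reporter cells (HEK293T) express luciferase-tagged ATAD5, a protein that accumulates after DNA damage. Treat 16 hr at 37C/5% CO2, add Amplite, wait 30 min at RT, and read luminescence.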

[2] = qHTS assay for small molecule agonists of the p53 signaling pathway - cell viability (AID 651633; calls by dose curve;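 note: p53RE-bla HCT reporter cells with a stable beta-lactamase p53 reporter; series mostly up to about 83 µM; nearly all actives have a fitted effect of over 30% in size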)
Summary of the method: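 p53RE-bla cells were treated with compound for 16 hours at 37 C. Cytotoxicity was then measured as CellTiter-Glo luminescence after 30 min at room temperature.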

[3] = qHTS assay for small molecules that induce genotoxicity in human embryonic kidney cells expressing luciferase-tagged ATAD5 - cell viability (AID 651634; calls by dose curve; note: nearly all actives have a fitted effect of over 25% in size)
Summary of the method: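 Seeding of 2,000 HEK293T ATAD5-luciferase cells per well preceded pin-tool compound transfer. Plates sat 15.5 hr at 37C under 5% CO2, then fluorescence was read after 30 min with CellTiter-Fluor.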

[4] = qHTS assay for small molecule disruptors of the mitochondrial membrane potential - cell viability (AID 720634; calls by dose curve;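 note: human HepG2 liver cancer cells; series mostly up to about 83 µM; nearly all actives have a fitted effect of over 20% in size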)
Summary of the method: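 Measuring cytotoxicity alongside mitochondrial potential, the screen quantified ATP by luminescence in HepG2 cells after 1 hr compound incubation and a 30 min room-temperature CellTiter-Glo step.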

[5] = qHTS assay to test for compound auto fluorescence at 590 nm (red) in HepG2 cells (AID 720674)
Summary of the method: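 Seeding: 2,000 HepG2 cells/well, MEM/10% FBS, overnight 37 C. Dosing: compound vs DMSO. Incubation: 1 hr, 37 C, 5% CO2. Read: fluorescence 540 ex/590 em, Rose Bengal sodium as red reference.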

[6] = qHTS assay to test for compound auto fluorescence at 535 nm (green) in HepG2 cells (AID 720675)
[7] = qHTS assay to test for compound auto fluorescence at 460 nm (blue) in HEK293 cells (AID 720678)
Summary of the method: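 After cell attachment (4-5 hr, 37C), compounds were pinned onto HEK293 monolayers in 10% dialyzed FBS medium. The blue channel (405/460 nm) was read following overnight culture. Equivalency was calculated against triamterene.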

[8] = qHTS assay to test for compound auto fluorescence at 590 nm (red) in HEK293 cells (AID 720679)
Summary of the method: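 Plates of HEK293 cells (10% dialyzed FBS) are treated with 23 nL compound or DMSO vehicle after a 4-5 hr attachment period, incubated overnight at 37C, and read for red fluorescence at 540/590nm.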

[9] = qHTS assay to test for compound auto fluorescence at 535 nm (green) in HEK293 cells (AID 720680)
[10] = qHTS assay to test for compound auto fluorescence at 460 nm (blue) in HEK293 cell free culture (AID 720681)
Summary of the method: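 Compounds were added to cell-free DMEM with 10% FBS and fluorescence read directly. The blue channel used 405 nm excitation and 460 nm emission, with triamterene as the reference fluorophore.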

[11] = qHTS assay to test for compound auto fluorescence at 590 nm (red) in HEK293 cell free culture (AID 720683)
Summary of the method: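 Cell-free wells of DMEM with 10% FBS received compound, and intrinsic fluorescence was read at excitation/emission 540/590 nm. Values expressed as equivalence to Rose Bengal sodium.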

[12] = qHTS assay to test for compound auto fluorescence at 460 nm (blue) in HepG2 cell free culture (AID 720685)
Summary of the method: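 Compound (23 nL) or DMSO pinned into cell-free MEM with 10% FBS; blue fluorescence read at 405/460 nm excitation/emission, expressed as auto-fluorescence equivalency to triamterene.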

[13] = qHTS assay to test for compound auto fluorescence at 535 nm (green) in HepG2 cell free culture (AID 720686)
[14] = qHTS assay to test for compound auto fluorescence at 460 nm (blue) in HepG2 cells (AID 720687)
Summary of the method: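 HepG2 cells in MEM with 10% FBS, attached overnight at 37 C, were exposed to compound or DMSO for 1 hr at 37 C, 5% CO2. Blue fluorescence was read at 405/460 nm, with triamterene as reference fluorophore.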

[15] = target: Glucocorticoid receptor (Homo sapiens) (UniProt P04150); experiment: qHTS assay to identify small molecule agonists of the glucocorticoid receptor (GR) signaling pathway (AID 720691; active = well fitted activation curve with a large enough effect in the signal ratio in the repeat runs, not every such curve was filed as active; the % refers to the signal ratio)
Sequence of Glucocorticoid receptor (Homo sapiens) (P04150 whole entry, looked up): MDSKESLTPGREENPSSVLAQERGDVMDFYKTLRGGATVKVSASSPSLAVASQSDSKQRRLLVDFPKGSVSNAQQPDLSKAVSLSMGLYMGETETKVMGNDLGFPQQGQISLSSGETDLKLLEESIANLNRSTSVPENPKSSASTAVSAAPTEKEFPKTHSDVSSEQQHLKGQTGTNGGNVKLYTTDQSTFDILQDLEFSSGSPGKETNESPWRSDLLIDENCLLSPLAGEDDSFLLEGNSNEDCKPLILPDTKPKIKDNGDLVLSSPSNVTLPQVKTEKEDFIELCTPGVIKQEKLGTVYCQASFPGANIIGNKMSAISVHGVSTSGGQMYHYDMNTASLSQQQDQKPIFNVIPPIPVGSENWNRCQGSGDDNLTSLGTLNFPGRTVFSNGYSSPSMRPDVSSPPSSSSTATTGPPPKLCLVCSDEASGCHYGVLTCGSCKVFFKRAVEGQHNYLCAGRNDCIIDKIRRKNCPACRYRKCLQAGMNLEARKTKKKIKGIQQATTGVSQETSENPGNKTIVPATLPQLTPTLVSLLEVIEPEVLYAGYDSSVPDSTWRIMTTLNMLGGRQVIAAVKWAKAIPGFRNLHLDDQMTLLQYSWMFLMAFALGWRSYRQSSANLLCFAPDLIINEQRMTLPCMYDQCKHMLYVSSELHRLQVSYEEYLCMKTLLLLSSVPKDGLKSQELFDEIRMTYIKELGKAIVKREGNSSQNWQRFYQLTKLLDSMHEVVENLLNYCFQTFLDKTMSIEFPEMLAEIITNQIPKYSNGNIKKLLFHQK
Summary of the method: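 Reporter read-out: fluorescence intensity following 2 h room-temperature LiveBLAzer B/G FRET substrate loading. Prior step: GR-bla HeLa cells held 4 h, then treated 18 h at 37 C.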

[16] = target: Glucocorticoid receptor (Homo sapiens) (UniProt P04150); experiment: qHTS assay to identify small molecule antagonists of the glucocorticoid receptor (GR) signaling pathway (AID 720692; active = well fitted inhibition curve with a large enough effect in the signal ratio in the repeat runs, not every such curve was filed as active; the % refers to the signal ratio)
Summary of the method: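 Dexamethasone (5 nM final) stimulated a stably integrated GRE-beta-lactamase reporter in HeLa cells during 18 h co-incubation with compounds; signal was quantified as fluorescence intensity of B/G FRET substrate after 2 h.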

[17] = qHTS assay for small molecule disruptors of the mitochondrial membrane potential (AID 720635)
Summary of the method: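 HepG2 cells exposed to compound 1 hr at 37C, then Mito-MPS dye 30 min. Ratio read of aggregate (540/590 nm) versus monomer (490/535 nm) fluorescence.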

[18] = qHTS assay to test for compound auto fluorescence at 590 nm (red) in HepG2 cell free culture (AID 720684)
Summary of the method: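 Compound was pinned into wells holding MEM with 10% FBS and no cells, and red fluorescence was read at Ex/Em 540/590 nm. Signal is expressed as auto fluorescence equivalency relative to Rose Bengal sodium.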

[19] = qHTS assay to test for compound auto fluorescence at 535 nm (green) in HEK293 cell free culture (AID 720682)
Summary of the method: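 Measurement is a direct plate read of green fluorescence (485 nm in, 535 nm out) after compound addition to serum-supplemented DMEM lacking cells, with fluorescein used to express intensities.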

[20] = qHTS assay for small molecule agonists of the p53 signaling pathway (AID 651631; calls by dose curve; note: nearly all actives have a fitted effect of over 15% in size)
Summary of the method: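 Quantitative high-throughput format: 4,000 p53RE-bla HCT-116 cells/well, 5 h pre-incubation, 16 h compound exposure at 37 °C, 2 h room-temperature substrate step, fluorescence intensity measured.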
% is set by controls: 0 for no effect and ±100 for the full control effect.

CCN1C=CN(C)C1C (configuration not stated)
inactive: Potency [1] | Potency [2] | Potency [3] | outcome [4] | outcome [5] | outcome [6] | outcome [7] | outcome [8] | outcome [9] | outcome [10] | outcome [11] | outcome [12] | outcome [13] | outcome [14] | Potency [15] | Potency [16]

C[N+]12CCC(CC1)C(OC(=O)C(O)(c1ccccc1)c1ccccc1)C2 (configuration not stated)
inactive: Potency [1] | Potency [2] | Potency [3] | outcome [4] | Potency [17] | fluorescence, relative to Rose Bengal [5] 0.0225% [at 18.6 µM] | fluorescence, % of fluorescein control [6] -0.0019% [at 18.6 µM] | fluorescence, % of triamterene [7] 0.0716% [at 18.6 µM] | fluorescence, % of fluorescent control [8] -0.175% [at 18.6 µM] | fluorescence, % of fluorescein [9] 0.041% [at 18.6 µM] | fluorescence, % of fluorescent control [10] 0.066% [at 18.6 µM] | fluorescence, % of fluorescent control [11] 0.0635% [at 18.6 µM] | fluorescence, % of Rose Bengal [18] 0.213% [at 18.6 µM] | fluorescence, % of fluorescent control [12] -0.0875% [at 18.6 µM] | fluorescence, % of fluorescein control [13] -0.0194% [at 18.6 µM] | fluorescence, % of fluorescent control [14] 0.0552% [at 18.6 µM] | Potency [15]

N[C@H](C(=O)O)[C@@H](O)c1ccc(O)c(O)c1
inactive: Potency [1] | Potency [2] | Potency [3] | outcome [4] | outcome [5] | outcome [6] | outcome [8] | outcome [9] | outcome [10] | outcome [19] | outcome [11] | outcome [18] | outcome [12] | outcome [13] | outcome [14] | Potency [15] | Potency [16]

O=C(O)CNC(=O)c1ccccc1
inactive: Potency [1] | Potency [2] | Potency [3] | outcome [4] | Potency [17] | outcome [5] | outcome [7] | outcome [8] | outcome [9] | outcome [19] | outcome [11] | outcome [18] | outcome [12] | outcome [13] | outcome [14] | Potency [15]

NCCCC(N)(C(=O)O)C(F)F (configuration not stated)
inactive: Potency [1] | Potency [2] | Potency [3] | outcome [4] | outcome [5] | outcome [6] | outcome [7] | outcome [8] | outcome [9] | outcome [10] | outcome [19] | outcome [11] | outcome [18] | outcome [12] | outcome [13] | outcome [14] | Potency [15] | Potency [16]

COc1ccnc(CS(=O)c2nc3cc(OC(F)F)ccc3[nH]2)c1OC (configuration not stated)
inactive: Potency [1] | Potency [2] | Potency [3] | outcome [4] | outcome [5] | outcome [6] | outcome [7] | outcome [8] | outcome [9] | outcome [10] | outcome [11] | outcome [18] | outcome [12] | outcome [14] | Potency [15] | Potency [16]

Cc1ncc(COP(=O)(O)O)c(C=O)c1O
inactive: Potency [1] | Potency [2] | Potency [3] | outcome [4] | Potency [17] | outcome [5] | outcome [7] | outcome [8] | outcome [9] | outcome [10] | outcome [19] | outcome [11] | outcome [18] | outcome [12] | outcome [14] | Potency [15] | Potency [16]

CCCCCCCCCC[N+](C)(C)[O-]
inactive: Potency [1] | Potency [2] | Potency [3] | outcome [4] | outcome [5] | outcome [6] | outcome [7] | outcome [8] | outcome [9] | outcome [10] | outcome [19] | outcome [11] | outcome [18] | outcome [12] | outcome [13] | outcome [14] | Potency [15]

CCCCCCCCCCOc1cc2c(=O)c(C(=O)OCC)c[nH]c2cc1OCC
inactive: Potency [1] | Potency [2] | Potency [3] | outcome [4] | outcome [5] | outcome [6] | outcome [7] | outcome [8] | outcome [10] | outcome [11] | outcome [18] | outcome [12] | outcome [13] | outcome [14]

Cc1ccc(-c2ncc(Cl)cc2-c2ccc(S(C)(=O)=O)cc2)cn1
inactive: Potency [1] | Potency [2] | Potency [3] | outcome [4] | Potency [17] | outcome [5] | outcome [6] | outcome [7] | outcome [8] | outcome [9] | outcome [10] | outcome [19] | outcome [11] | outcome [18] | outcome [12] | outcome [13] | outcome [14]

CCCOC(=O)CC
inactive: Potency [1] | Potency [2] | Potency [3] | outcome [4] | outcome [5] | outcome [6] | outcome [7] | outcome [8] | outcome [9] | outcome [11] | outcome [18] | outcome [12] | outcome [13] | outcome [14] | Potency [15] | Potency [16]

CC[N+](CC)(CC)CCOc1cccc(OCC[N+](CC)(CC)CC)c1OCC[N+](CC)(CC)CC
inactive: Potency [1] | Potency [2] | Potency [3] | outcome [4] | outcome [5] | outcome [6] | outcome [7] | outcome [8] | outcome [9] | outcome [10] | outcome [19] | outcome [11] | outcome [12] | outcome [13] | outcome [14] | Potency [15] | Potency [16]

Nc1c2c(nc3c1CCC3)CCCC2
inactive: Potency [1] | Potency [2] | Potency [3] | outcome [4] | outcome [5] | outcome [6] | outcome [7] | outcome [8] | outcome [9] | outcome [10] | outcome [19] | outcome [11] | outcome [18] | outcome [12] | outcome [13] | outcome [14]

NO
inactive: Potency [20] | Potency [2] | outcome [4] | outcome [5] | outcome [7] | outcome [8] | outcome [10] | outcome [19] | outcome [11] | outcome [18] | outcome [12] | outcome [13] | outcome [14]

Reference: PubChem BioAssay (Tox21)
